Assay results as given in PubChem BioAssay (NCATS).
Records with an inconclusive call do not appear. Active and inactive are the calls of the source. Calls come from the whole dose curve; as a rule, active = well fitted inhibition curve with a large enough effect; inconclusive = small, poorly fitted or top-dose-only effect; inactive = flat fitted curve, though single readings scatter.

Biological target: Voltage-gated inwardly rectifying potassium channel KCNH2 (Homo sapiens) (UniProt Q12809)
Test: qHTS Assay for Small Molecule Inhibitors of the Human hERG Channel Activity (AID 588834);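 note: lower thallium flux fluorescence means stronger hERG block; nearly all actives have a fitted effect of over 50% in size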; for activity change, negative = inhibition: top concentration of the series differs between compounds
Settings: U2OS BacMam hERG, FluxOR thallium flux fluorescence; series mostly up to 46.1 µM; activity change, negative = inhibition: at the top concentration
Method in brief: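 Cells were infected with hERG-BacMam virus for 4 hrs at room temperature, grown overnight, then seeded at 2000/well. After dye loading and roughly 10 min compound treatment, thallium influx was triggered and fluorescence recorded.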
% is set by controls: 0 for no effect and ±100 for the full control effect; potency is the fitted concentration of half-maximal effect.

Sequence of Voltage-gated inwardly rectifying potassium channel KCNH2 (Homo sapiens) (Q12809 whole entry, looked up): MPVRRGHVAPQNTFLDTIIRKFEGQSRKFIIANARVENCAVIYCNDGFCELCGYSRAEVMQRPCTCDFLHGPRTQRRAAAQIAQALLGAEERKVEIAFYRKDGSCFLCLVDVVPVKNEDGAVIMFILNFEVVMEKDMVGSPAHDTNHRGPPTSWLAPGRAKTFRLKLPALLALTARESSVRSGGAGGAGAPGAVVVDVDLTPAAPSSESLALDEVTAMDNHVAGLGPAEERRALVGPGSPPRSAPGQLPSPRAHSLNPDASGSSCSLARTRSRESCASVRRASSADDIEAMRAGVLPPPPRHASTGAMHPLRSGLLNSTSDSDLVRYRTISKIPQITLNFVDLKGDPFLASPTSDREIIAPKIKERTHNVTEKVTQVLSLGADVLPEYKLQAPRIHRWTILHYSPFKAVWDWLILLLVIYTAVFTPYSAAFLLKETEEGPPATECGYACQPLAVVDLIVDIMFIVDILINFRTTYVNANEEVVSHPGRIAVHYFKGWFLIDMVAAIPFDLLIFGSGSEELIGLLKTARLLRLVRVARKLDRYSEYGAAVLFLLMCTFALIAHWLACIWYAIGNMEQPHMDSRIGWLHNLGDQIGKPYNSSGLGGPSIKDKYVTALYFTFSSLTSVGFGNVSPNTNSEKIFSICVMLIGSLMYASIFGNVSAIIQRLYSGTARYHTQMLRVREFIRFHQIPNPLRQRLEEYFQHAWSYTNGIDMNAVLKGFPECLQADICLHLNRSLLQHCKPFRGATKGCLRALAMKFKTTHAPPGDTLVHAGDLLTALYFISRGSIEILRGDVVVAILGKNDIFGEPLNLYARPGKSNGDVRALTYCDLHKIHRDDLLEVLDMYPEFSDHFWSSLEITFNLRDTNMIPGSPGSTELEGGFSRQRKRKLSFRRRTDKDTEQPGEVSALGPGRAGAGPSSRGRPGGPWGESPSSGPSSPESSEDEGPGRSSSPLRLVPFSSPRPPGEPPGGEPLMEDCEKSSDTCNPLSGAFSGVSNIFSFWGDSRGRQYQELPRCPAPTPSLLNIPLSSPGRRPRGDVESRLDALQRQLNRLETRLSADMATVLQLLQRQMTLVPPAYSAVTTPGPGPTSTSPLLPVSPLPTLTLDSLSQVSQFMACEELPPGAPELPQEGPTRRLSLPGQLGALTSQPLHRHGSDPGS

Row | SMILES | activity change, negative = inhibition | Potency
1 | CCCn1c(=O)c2c(ncn2C)n(CCC)c1=O | 2.89% (inactive) | 
2 | C=CCN1CCc2c(cc(O)c(O)c2Cl)C(c2ccccc2)C1 (stereo not drawn) |  | 7.94 µM (active)
3 | NC1(C(=O)O)CCCCC1 | 3.61% (inactive) | 
4 | CCN(CC)CCCCCCCCOC(=O)c1cc(OC)c(OC)c(OC)c1 |  | 11.2 µM (active)
5 | CC1CNCCN1S(=O)(=O)c1cccc2cnccc12 (stereo not drawn) | 0% (inactive) | 
6 | Clc1nccc2c1ccc1ccccc12 | 0.87% (inactive) | 
7 | NCCS(=O)O | 23.5% (inactive) | 
8 | N[C@@H](Cc1c[nH]c2ccccc12)C(=O)O | -1.27% (inactive) | 
9 | CN(C)C(=O)/N=N/C(=O)N(C)C | 18.6% (inactive) | 
10 | O=[N+]([O-])c1cccc2cn[nH]c12 | 2.3% (inactive) | 
11 | C=C1C(=O)O[C@@H]2[C@H]3O[C@]3(C)CCC=C(C)CC[C@@H]12 | 9.69% (inactive) | 
12 | NCCCCN=C(N)N | 14.2% (inactive) | 
13 | Nc1ccc(-c2ccc3ccccc3n2)cc1 | -0.214% (inactive) | 
14 | C=CCn1c(=O)c2c(nc(-c3ccc(S(=O)(=O)O)cc3)n2C)n(C)c1=O | 0.033% (inactive) | 
15 | Nc1ncnc2c1ncn2C1CCCO1 (stereo not drawn) | 2.87% (inactive) | 
16 | Oc1ccc(Cn2cc[nH]c2=S)cc1 | 15.5% (inactive) | 
17 | CNC(=O)c1cc2c(cn1)[nH]c1ccccc12 | 6.81% (inactive) | 
18 | CSC(N)=NCCC[C@H](N)C(=O)O | 3.25% (inactive) | 
19 | NC(C(=O)N[C@@H]1C(=O)N2C(C(=O)O)=C(Cl)CS[C@H]12)c1ccccc1 (stereo partly drawn) | 7.03% (inactive) | 

Row | SMILES | activity change, negative = inhibition | Potency
20 | CC1=C(C(=O)O)N2C(=O)[C@@H](NC(=O)C(N)C3=CCC=CC3)[C@H]2SC1 (stereo partly drawn) | 12.2% (inactive) | 
21 | COc1ccccc1N1CCN(CCCNc2c(C)c(=O)n(C)c(=O)n2C)CC1 | -4.89% (inactive) | 
22 | CNc1cc(NS(=O)(=O)c2ccc(N)cc2)nc(NC)n1 | 12% (inactive) | 
23 | CCCN(CCc1ccccc1)C1CCc2c(O)cccc2C1 (stereo not drawn) |  | 0.355 µM (active)
24 | NC(N)=NC(N)=Nc1cccc(Cl)c1 |  | 8.91 µM (active)
25 | O=C(O)C1CN(CCCP(=O)(O)O)CCN1 (stereo not drawn) | 1.16% (inactive) | 
26 | Nc1ccc(-c2nc3ccc(-c4nc5ccc(N)cc5[nH]4)cc3[nH]2)cc1 | 0.191% (inactive) | 
27 | O=C(O)Cc1c[nH]c2ccc(O)cc12 | -2.56% (inactive) | 
28 | CCN(CC)CCOC(=O)c1cc(Cl)c(N)cc1OC | -23.7% (inactive) | 
29 | CSC(=N)N | 0.23% (inactive) | 
30 | N#CC(C#N)=C(N)/C(C#N)=C/c1ccc(O)cc1 | 14.7% (inactive) | 
31 | CCCCOC(=O)NS(=O)(=O)c1sc(CC(C)C)cc1-c1ccc(Cn2c(CC)nc3c(C)cc(C)nc32)cc1 |  | 14.1 µM (active)
32 | COc1cc2c(CCNC(C)=O)c[nH]c2cc1O | 3.8% (inactive) | 
33 | N[C@@H](Cc1ccc(O)c(I)c1)C(=O)O | 6.48% (inactive) | 
34 | N[C@@H](CCCC(=O)O)C(=O)O | 2.56% (inactive) | 
35 | NS(=O)(=O)c1cccc2c1c([N+](=O)[O-])cc1nc(O)c(O)nc12 | -12.5% (inactive) | 
36 | O=C(O)c1ccccc1Nc1cccc(OCc2ccc3ccccc3n2)c1 | 16.4% (inactive) | 
37 | NC(N)=N[C@@H](CCC(=O)O)C(=O)O | 6.33% (inactive) | 
38 | Oc1cc(O)c2c(c1)O[C@H](c1ccc(O)c(O)c1)[C@@H](O)C2 | 3.15% (inactive) | 
